# Source: PubChem BioAssay AID686978 (National Center for Advancing Translational Sciences (NCATS), 2013)
# The campaign covered roughly 420,000 compounds. About 64,000 (15%) were called active. Not shown: some 27% with an inconclusive outcome. Calls come from the whole dose curve; as a rule, active = well fitted inhibition curve with a large enough effect; inconclusive = small, poorly fitted or top-dose-only effect; inactive = flat fitted curve, though single readings scatter. Not all results are given here. Peptide text beside a SMILES is read from it.
# Test: qHTS for Inhibitors of human tyrosyl-DNA phosphodiesterase 1 (TDP1): qHTS in cells in absence of CPT; note: nearly all actives have a fitted effect of over 55% in size
# Conditions: DT40 Tdp1-/- hTDP1 cells, no CPT, ATP luminescence, 48 h; activity change, negative = growth inhibition: at 46.2 µM (top of the series)
# Procedure, shortened: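 Chicken DT40 Tdp1-/- cells stably complemented with human TDP1 were seeded at 400 cells/well with DMSO in place of 20 nM camptothecin. After compound pinning, cells grew at least 48 hr at 37 °C; viability read by CellTiter-Glo luminescence.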
# % is set by controls: 0 for no effect and ±100 for the full control effect; potency is the fitted concentration of half-maximal effect.
SMILES,"activity change, negative = growth inhibition",Potency
NC(=NC(=O)c1ccccc1)C1=C(O)CCC1=O,10% (inactive),–
CC1Cc2cc(/C(O)=C3\C(=O)C(=O)N(CCN4CCOCC4)C3c3ccccc3F)ccc2O1 (stereo not given),1.69% (inactive),–
NC(=O)C1(N2CCCCC2)CCN(C2CC(=O)N(Cc3ccc(N4CCCC4=O)cc3)C2=O)CC1 (stereo not given),-3.12% (inactive),–
Cc1ccc(S(=O)(=O)N2CCN(c3ccccc3)CC2)cc1C,3% (inactive),–
COc1ccc(C(=O)NCCn2nc(C)cc2C)cc1OC1CCN(C(C)=O)CC1,-18.1% (inactive),–
Cc1ccccc1Nc1nc(N)nc(COC(=O)CCC(=O)c2ccc(F)cc2)n1,-24% (inactive),–
COc1ccc(OC)c(CN2C(=O)CCC2(C)C(=O)NC2CCCCCC2)c1 (stereo not given),3.78% (inactive),–
Cc1nn(CC(=O)Nc2ccc(N(C)C)cc2)c(C)c1[N+](=O)[O-],-26.8% (inactive),–
Cc1ccc(C(=O)OCC(=O)N2CCCCCC2)cc1S(=O)(=O)N1CCOCC1,4.19% (inactive),–
O=C(N/N=C/c1ccc([N+](=O)[O-])o1)c1cn(-c2ccccc2)nc1-c1ccc(F)cc1,–,5.8 µM (active)
O=C(CSc1nnc(CNC(=O)c2ccc(F)cc2)o1)Nc1ccc2c(c1)OCO2,-1.83% (inactive),–
Cc1nn(-c2ccccc2)c(C)c1NC(=O)COc1ccc(Cl)cc1Cl,–,9.2 µM (active)
CCCNc1c(N)c(=O)c1=O,-1.28% (inactive),–
COc1cc(OC)c2c(-c3cccc(-c4cccc(N)c4)c3)cc(=O)oc2c1,–,4.61 µM (active)
C=CCC[C@@H](Cc1ccc(F)cc1)C(=O)OC[C@@H](C)NC(=O)[C@H](CC=C)CC(=O)N(CCO)Cc1ccccc1,–,8.2 µM (active)
CC(=O)N1c2ccc(S(=O)(=O)N3CCCC(C(=O)Nc4cccc(F)c4)C3)cc2CC1C (stereo not given),–,29.1 µM (active)
Cc1ccc(C)c(NC(=O)COC(=O)CSc2ccccc2)c1,-10.1% (inactive),–
COCCCNC(NC(=O)c1ccc(OC)cc1)C(Cl)(Cl)Cl (stereo not given),-25.3% (inactive),–
CCCNC(=S)NC1CC2CCCC(C1)N2CC(C)C (stereo not given),-5.2% (inactive),–
Cc1ccc(C(=O)NCC(=O)NC2CC2)cc1,4.14% (inactive),–

SMILES,"activity change, negative = growth inhibition",Potency
O=C(CCN1C(=O)C2C3CCC(C3)C2C1=O)Nc1ccc(Cl)cc1Cl (stereo not given),-25.1% (inactive),–
CCN1C(=O)N[C@@H](c2ccccc2)C(C(=O)OC)=C1C,-14.8% (inactive),–
Cc1oc(-c2cccc(NC(=O)c3ccccc3)c2)nc1CNC(=O)c1cnc2ccccn2c1=O,-2.25% (inactive),–
Cc1nc(-c2ccc(Cl)cc2)sc1C1(C)CC(c2ccccc2F)=NO1 (stereo not given),-11.9% (inactive),–
Cn1nc(C(C)(C)C)c(NC(=O)c2sccc2Cl)c1C(C)(C)C,-23.7% (inactive),–
O=C1CN(C(=O)Nc2ccccc2C(F)(F)F)C(c2ccccc2)c2c(sc3c2CCCC3)N1 (stereo not given),–,18.4 µM (active)
CCOc1ccc2nc(Nc3nc4ccc(NC(C)=O)cc4s3)sc2c1,–,10.3 µM (active)
CC(Oc1ccccc1)C(=O)NN1Cc2ccccc2C1=N (stereo not given),4.93% (inactive),–
C[C@H]1CN([C@@H](C)CO)C(=O)CCCn2nncc2CO[C@@H]1CN(C)S(=O)(=O)c1cccc(C#N)c1,3.79% (inactive),–
CCN(CC)CCCNC(=O)c1cn(C)c2ccc(S(=O)(=O)N(C)C3CCCCC3)cc2c1=O,3.24% (inactive),–
COc1ccc(Cc2nc3ccc(C(=O)NCc4ccccc4C)cc3o2)cc1,–,8.2 µM (active)
CCOc1ccc(C(CC(=O)O)n2cnnn2)cc1OC (stereo not given),-2.39% (inactive),–
COC(=O)c1ccc2c(=O)n(CC3CCCO3)c(=S)[nH]c2c1 (stereo not given),-7.54% (inactive),–
COc1cccc(-n2ccn(CC(=O)NCc3ccc(C)cc3)c(=O)c2=O)c1,-24% (inactive),–
"CC[C@H](C)CCCCC(=O)N[C@@H](CCN)C(=O)N[C@H](C(=O)N[C@@H](CCN)C(=O)N[C@H]1CCNC(=O)[C@H]([C@@H](C)O)NC(=O)[C@H](CCN)NC(=O)[C@H](CCN)NC(=O)[C@H](CC(C)C)NC(=O)[C@@H](CC(C)C)NC(=O)[C@H](CCN)NC1=O)[C@@H](C)O (HELM PEPTIDE1{[CC[C@H](C)CCCCC(=O)[*:2]].[Dab].T.[Dab].[Dab].[Dab].[dL].L.[Dab].[Dab].T}$PEPTIDE1,PEPTIDE1,5:R3-11:R2$$$V2.0)",-2.38% (inactive),–
O=C1/C(=C/c2cccs2)CCc2ccccc21,-26.7% (inactive),–
N#Cc1c(N)nc2c3c(sc(=N)c2c1N)NC(=O)CC3c1ccccc1Cl (stereo not given),–,13 µM (active)
O=C(Cc1csc(Nc2nc(=S)[nH]c3ccccc23)n1)NCCCN1CCN(c2cccc(Cl)c2)CC1,–,9.2 µM (active)
O=C(Nc1ccccc1-c1ccccc1)c1ccccc1[N+](=O)[O-],15.4% (inactive),–
Cc1ccc(S(=O)(=O)N2CCN(C(=O)c3cc(S(=O)(=O)N4CCOCC4)ccc3F)CC2)cc1,-16.8% (inactive),–

SMILES,"activity change, negative = growth inhibition",Potency
Cc1ccc(C(=O)Nc2nc3ccc(Cl)cc3s2)o1,-29.3% (inactive),–
CSCCC(NC(=O)c1ccco1)C(=O)OCC(=O)Nc1ncc(Cl)c(C)c1Cl (stereo not given),-20% (inactive),–
CSCCC(NC(=O)COc1ccccc1)C(=O)N1CCN(c2cccc(C(F)(F)F)c2)CC1 (stereo not given),–,13 µM (active)
CCC1CN(CCNC(=O)c2ccsc2)Cc2cc(OC)ccc2O1 (stereo not given),-14.3% (inactive),–
COc1ccc(-n2nc(C(=O)NCC(=O)N3CCC(C(N)=O)CC3)c3ccccc3c2=O)cc1OC,-4.08% (inactive),–
O=C(NCc1cccnc1)c1cc(S(=O)(=O)N2CCOCC2)c(Cl)cc1Cl,-21.6% (inactive),–
O=[N+]([O-])c1ccc(N2CCOCC2)cc1,-11.2% (inactive),–
Cc1c(C)n(Cc2ccc(Cl)cc2)c2ccc(C(=O)NCCc3ccc(S(N)(=O)=O)cc3)cc12,–,25.9 µM (active)
O=C1N/C(=C/c2cccs2)C(=O)N1Cc1ccc(F)cc1,-12.1% (inactive),–
N#CCCN(CCC#N)c1nnc(-c2ccccc2)s1,-4.74% (inactive),–
C[N+]1(CC(=O)c2cccs2)CCOCC1,-7.74% (inactive),–
Cc1csc2nc(O)c(C(=O)NCCN3CCOCC3)c(=O)n12,-6.85% (inactive),–
Cc1cc(C)cc(N(CC(=O)Nc2c(C)n(C)n(-c3ccccc3)c2=O)S(C)(=O)=O)c1,-0.0647% (inactive),–
COc1ccc(OC)c(S(=O)(=O)N(C)CC(=O)N2CCN(c3ccccc3)CC2)c1,-2.97% (inactive),–
COc1ccc(-c2nc3cc([N+](=O)[O-])ccc3o2)cc1OC,-5.45% (inactive),–
Cc1cccc(N(C)C(=O)CS(=O)(=O)c2cccc3nsnc23)c1,-12.2% (inactive),–
CCc1nnc(NC(=O)CCC(=O)NCc2ccccc2OC)s1,5.54% (inactive),–
COc1ccc(/C=C2/S/C(=N/N=C3\CC4CCC3(C)C4(C)C)NC2=O)cc1 (stereo not given),2.35% (inactive),–
Cc1cc(F)ccc1NC1(c2ccccc2)C(=O)c2ccccc2C1=O,-0.108% (inactive),–
CCOc1ccc(-n2c(SCC(=O)NC3CCS(=O)(=O)C3)nnc2-c2cccnc2)cc1 (stereo not given),3.46% (inactive),–
